The text below walks through data of PubChem BioAssay (NCATS).

Inconclusive results are not listed. Calls of active or inactive are those of the source. Calls follow the shape of the dose curve; as a rule, active = well fitted inhibition curve with a large enough effect; inconclusive = small, poorly fitted or top-dose-only effect; inactive = flat fitted curve, though single readings scatter. Bridge positions count the residues as written; N and C are the ends. Square brackets hold non-standard residues; d marks the D form. Peptide text beside a SMILES is read from it. hArg = N=C(N)NCCCC[C@H](N)C(=O)O; Mpa = O=C(O)CCS

The assay has as its system CRL-7250. Briefly: qHTS assay to identify novel small-molecules to repurpose for Merkel cell carcinoma treatment (AID 1296009). Also: nearly all actives have a fitted effect of over 60% in size. The conditions noted are these: MCC and control cell lines, CellTiter-Glo viability, 72 h; at 44.8 µM (top of the series) unless noted. The source says: MCC is a rare and aggressive neuroendocrine skin cancer with limited treatment options. Approximately 80% of MCCs have the Merkel cell polyomavirus (MCPyV) DNA integrated into the host genome (virus-positive: VP-MCC) and viral oncogenes drive oncogenesis. The remaining MCCs are virus-negative (VN-MCC) and are caused by UV mutagenesis. To identify novel treatments for VP-MCC and/or VN-MCC we screened three VP-MCC cell lines (WAGA, MKL-1, MKL-2), three VN-MCC cell lines (MCC-13, MCC-26, UISO), and four immortalized, non-transformed control cell lines (HaCaT, HEK293T, CRL7250, NIH-3T3) against ~2,400 compounds in the NCGC Pharmaceutical Collection (NPC) and ~1,900 compounds in the Mechanism Interrogation PlatE (MiPE). Using cell viability as a readout (CellTiter-Glo assay) we found both overlapping and distinct drugs that can be repurposed for the treatment of VP-MCC and VN-MCC.
A high-throughput screen was conducted in 1536-well white flat bottom plates (Corning) on a Kalypsys robotic system. Cell lines WAGA, MKL-1, MKL-2, MCC-13, MCC-26, UISO, HaCaT, HEK293T, CRL7250, and NIH-3T3 were screened against 2 small molecule annotated drug libraries NPC and MIPE in dose response (8 and 11 pt. respectively) measuring cell viability after 72 hours of incubation. […] A 1,536 pintool (Kalypsys) was used to transfer 23 nL of compound in DMSO to the 1,536-well assay plates. After 72 hr incubation at 37 degree celsius, 2.5 uL of CellTiter-Glo (Promega) was dispensed into each well using a BiorapTR. Plates were incubated at room temperature for 10 min, transferred to a ViewLux (PerkinElmer) and the luminescence was recorded using an exposure time of 2 seconds. Relative luminescence units (RLUs) were normalized to in-plate controls (no cells as a positive (cytotoxicity) control, DMSO as negative control) and the normalized data was processed using NCATS in-house software.
Background: qHTS replaces the single test concentration by a dilution series.
`CCN(CC)C(=O)N1CCN(C)CC1`: the outcome was inactive. The entry for `O=C(/C=C/c1ccccc1)NCCO` is “inactive”; for `C[C@]12CC[C@@H]3c4ccc(O)cc4CC[C@H]3[C@@H]1CC[C@@H]2OC(=O)CCC1CCCC1` it is “inactive”; for `CC(C)(C)OC(=O)c1ncn2c1[C@@H]1CCCN1C(=O)c1c(Br)cccc1-2` it is “inactive”.

For the molecule `Cc1cn([C@H]2C[C@H](F)[C@@H](CO)O2)c(=O)[nH]c1=O`, the molecule was classed as inactive.

As to `CCOc1ccccc1C(N)=O`, the call was inactive.

In the case of `C[C@@H]1CN(C2CCC(C#N)(c3ccc(F)cc3)CC2)CC[C@]1(C(=O)O)c1ccccc1` (stereo not given in full), the result was inactive. Take `Cc1c(Cl)cccc1Nc1ccccc1C(=O)O`: the result was inactive.

Consider `CC1(C)CO[C@@H](CC(=O)O)CN1`, for which the molecule was classed as inactive. The entry for `NC(N)=NC(=O)c1nc(Cl)c(N)nc1N` is “inactive”; for `Cc1cc(CC(=O)O)n(C)c1C(=O)c1ccc(Cl)cc1` it is “inactive”. The entry for `CC(C)(C)C(=O)C(Oc1ccc(Cl)cc1)n1ccnc1` (stereo not given) is “inactive”.

`CC1=C(C(=O)O)N2C(=O)[C@@H](NC(=O)[C@H](N)C3=CCC=CC3)[C@H]2SC1`: the call was inactive. The entry for `NC(=O)[C@@H]1CSSCCC(=O)N[C@@H](CCCCN=C(N)N)C(=O)NCC(=O)N[C@@H](CC(=O)O)C(=O)N[C@@H](Cc2c[nH]c3ccccc23)C(=O)N2CCC[C@H]2C(=O)N1` ([Mpa][hArg]GDWPC-NH2; disulfide 1-7) is “inactive”; for `OC(C#CCN1CCCC1)(c1ccccc1)c1ccccc1` it is “inactive”. The entry for `CN1[C@@H]2CC[C@H]1CC(OC(=O)c1c[nH]c3ccccc13)C2` (stereo not given in full) is “inactive”; for `CC(C(O)c1ccc(O)cc1)N1CCC(Cc2ccccc2)CC1` (stereo not given) it is “inactive [at 17.4 µM]”. The entry for `O=C1CC2(CCCC2)CC(=O)N1CCCCN1CCN(c2ncccn2)CC1` is “inactive”; for `Nc1nc2ncc(CNc3ccc(C(=O)N[C@@H](CCC(=O)O)C(=O)O)cc3)nc2c(=O)[nH]1` it is “inactive”; for `CCCC[N+]1(C)[C@@H]2CC(OC(=O)[C@H](CO)c3ccccc3)C[C@H]1[C@@H]1O[C@@H]12` (stereo not given in full) it is “inactive”. Take `CN(C)CCc1c[nH]c2cccc(O)c12`: the outcome is “inactive [at 92 µM]”. The entry for `Cc1cccc(N(C)C(=S)Oc2ccc3ccccc3c2)c1` is “inactive”.

With `Clc1ccc(C(Cn2ccnc2)OCc2ccsc2Cl)c(Cl)c1` (stereo not given), the outcome was inactive.

In the case of `CC(C)C(=O)OCc1cccc(OC(=O)[C@@H]2N3C(=O)[C@@H](NC(=O)Cc4ccccc4)[C@H]3SC2(C)C)c1`, the molecule was called inactive. `C(=C\c1ccccc1)/CN1CCN(C(c2ccccc2)c2ccccc2)CC1`: the call was inactive. For the molecule `O=C(O)c1cn(C2CC2)c2cc(Cl)c(F)cc2c1=O`, the result was inactive.

On to `Fc1ccc(C(c2ccc(F)cc2)N2CCNCC2)cc1`, for which the outcome was inactive. The entry for `CN(C)C(=O)Oc1cccc([N+](C)(C)C)c1` is “inactive”; for `Cc1[nH]c(C)c(Cl)c(=O)c1Cl` it is “inactive [at 17.4 µM]”; for `CN(C)CCN(Cc1ccccc1)c1ccccn1` it is “inactive”. Consider `Nc1c2c(nc3ccccc13)CCCC2`, for which the result was inactive.

Take `N/C(=N\N=C\c1ccc(Cl)cc1)N/N=C/c1ccc(Cl)cc1`: the outcome was inactive.

In the case of `Cc1cccc(C)c1NC(=O)C(C)N` (stereo not given), the result was inactive. As for `CC(C)(C)c1ccc(C(O)CCCN2CCC(C(O)(c3ccccc3)c3ccccc3)CC2)cc1` (stereo not given), the call was inactive. The entry for `COc1cc2[nH]c(=O)[nH]c(=O)c2cc1OC` is “inactive”; for `C[C@H]1C[C@H]2[C@@H]3CCC4=CC(=O)C=C[C@]4(C)[C@@]3(Cl)[C@@H](O)C[C@]2(C)[C@@]1(O)C(=O)CO` it is “inactive”; for `Cn1cc(C(=O)[C@@H]2CCc3nc[nH]c3C2)c2ccccc21` it is “inactive”. The entry for `Cc1ccc(Cl)c(OCC(O)CNC(C)(C)C)c1` (stereo not given) is “inactive”; for `CC(=O)[C@@]1(O)CC[C@H]2[C@@H]3CCC4=CC(=O)CC[C@]4(C)[C@H]3CC[C@@]21C` it is “inactive”; for `O=C(OCC(COC(=O)c1cccnc1)(COC(=O)c1cccnc1)COC(=O)c1cccnc1)c1cccnc1` it is “inactive”.
